The record followed here is PubChem BioAssay.

The source made the active and inactive calls.

Experiment [1] deals with XIP peptide (Xip251-270) binding. In words: small-molecule binders of XIP peptide, primary screen, biochemical, small-molecule microarray, fluorescence 635/667 nm, 0.1 µg/mL protein (AID 1182). The settings on record: fluorescent protein binding, 635 nm, higher = more signal, called active from +8 up or from −8 down.
The next experiment has as its system XIP peptide (Xip251-270). In words: small-molecule binders of XIP peptide, primary screen, biochemical, small-molecule microarray, fluorescence 635/667 nm, 0.5 µg/mL protein (AID 1183). The settings on record: small-molecule microarray binding, fluorescence 635 nm; higher = more signal.
The nature of experiment [2]: Plasmodium falciparum growth inhibition, primary screen, strain 3D7, DAPI fluorescence, 100 nL (AID 1184).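 Note: parasites grown inside human red blood cells in medium with human serum.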 Conditions: P. falciparum 3D7 growth, 3 d, higher = more signal.
Experiment [3] deals with Homeobox protein Hox-A13 (Mus musculus) (UniProt Q62424). In words: inhibitors of HoxA13-DNA binding, primary screen, biochemical, fluorescence polarization, labeled oligonucleotide (AID 1185). Conditions: 15 min, higher = more signal, called active from +8 up or from −8 down.
Sequence of Homeobox protein Hox-A13 (Mus musculus) (Q62424 whole entry, looked up): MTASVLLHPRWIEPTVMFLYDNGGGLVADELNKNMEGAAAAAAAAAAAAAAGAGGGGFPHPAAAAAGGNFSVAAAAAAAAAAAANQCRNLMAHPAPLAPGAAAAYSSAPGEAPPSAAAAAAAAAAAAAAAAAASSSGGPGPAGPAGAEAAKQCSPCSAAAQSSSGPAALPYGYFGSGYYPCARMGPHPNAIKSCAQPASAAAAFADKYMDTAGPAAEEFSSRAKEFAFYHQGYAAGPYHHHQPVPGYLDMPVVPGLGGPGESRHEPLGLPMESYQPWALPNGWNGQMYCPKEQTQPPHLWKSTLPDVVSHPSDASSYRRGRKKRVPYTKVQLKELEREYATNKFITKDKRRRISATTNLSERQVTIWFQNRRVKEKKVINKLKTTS

Turning to `O=C1[C@H]2[C@H]3[C@H](O)[C@H](O)CC(=NOCc4ccccc4)[C@H]3CC[C@H]2C(=O)N1c1ccc(F)cc1F`, the values for the composite z-score (in experiment [1]; in the experiment on XIP peptide (Xip251-270)) were -0.0939 (inactive) and 0.159, respectively. Besides, the z-score in experiment [2] is -1.08; in experiment [3] it was 1.02 (inactive).

In the case of `CC(C)=NOCc1ccc(-c2cc(-c3ccccc3)no2)cc1`, the composite z-score was -0.191 (inactive) in experiment [1] and -0.0722 with XIP peptide (Xip251-270). Moreover, the figures for the z-score in experiment [2] and in experiment [3] were 0.382 and 0.736 (inactive), respectively.

For `C[C@H]1CC[C@@H](C(=O)O)N[C@@H]1c1ccc(C#CCN(C)C)cc1`, the composite z-score in experiment [1] was 0.908 (inactive); in the experiment with XIP peptide (Xip251-270) it was 0.512. Besides, the values for the z-score in experiment [2] and in experiment [3] were -0.0492 and -1.16 (inactive), respectively.

Regarding `CO[C@H]([C@@H](C)[C@H](OC)c1ccccc1)[C@H](C)[C@@H](OC)[C@H](C)C(C)=O`, the composite z-score in experiment [1] is 0.111 (inactive); in the experiment with XIP peptide (Xip251-270) it was -0.694. In addition, the z-score in experiment [2] is 0.117; in experiment [3], -1.36 (inactive).

`CC(=O)OC[C@H]1O[C@H](CC=NOC[C@@H](C)[C@H](OCc2ccccc2)C(C)C)C=C[C@@H]1OC(C)=O`: the composite z-score was -0.655 (inactive) in experiment [1] and -0.303 with XIP peptide (Xip251-270). Moreover, the z-score was -0.46 in experiment [2] and -5.81 (inactive) in experiment [3].

For the molecule `CCOC(=O)NN=C1C[C@@H](O)[C@@H](O)[C@@H]2[C@@H]3C(=O)N(C4CCCCC4)C(=O)[C@@H]3CC[C@@H]12`, the composite z-score in experiment [1] was 0.311 (inactive); with XIP peptide (Xip251-270) it was 0.101. Moreover, the results for the z-score in experiment [2] and in experiment [3] were 1.51 and -0.86 (inactive), respectively.

Take `CCc1cc2c(nc1CC)CCN(CCC(C)=NOC(C)CN1CCCc3nc(C)c(C)cc31)C2` (stereo not given): the composite z-score in experiment [1] is 1.36 (inactive); in the experiment with XIP peptide (Xip251-270) it was 0.561. Besides, the z-score in experiment [2] was 0.74; in experiment [3] it was -9.89 (active).

On to `CC(CCN1CCc2nc(-c3ccccc3)c(-c3ccccc3)cc2C1)=NOC(C)CN1CCCCc2nc(C)c(C)cc21` (stereo not given), for which the composite z-score in experiment [1] was 0.685 (inactive); in the experiment with XIP peptide (Xip251-270), 0.312. The z-score in experiment [2] is 0.0201; in experiment [3] it was -4.25 (inactive).

As for `COc1cccc([C@H]2Oc3ccc(OC)cc3C(=NOC(C)CN3CCCc4nc(C)c(C)cc43)[C@@H]2O)c1` (stereo not given in full), the values for the composite z-score (in experiment [1]; in the experiment on XIP peptide (Xip251-270)) were 0.22 (inactive) and -0.452, respectively. For the same molecule, the results for the z-score in experiment [2] and in experiment [3] were -1.06 and -8.09 (active), respectively.

For the molecule `CC(=O)C[C@H](O)[C@@H](NC(=O)OC(C)(C)C)C(C)C`, the composite z-score was -0.0306 (inactive) in experiment [1] and -0.161 in the experiment with XIP peptide (Xip251-270). In addition, the z-score was -1.24 in experiment [2] and 0.787 (inactive) in experiment [3].

Take `C=CC[C@@H]1C=C[C@H](ON=C[C@@H](OC)[C@H](C)C=CCC(=O)OC)[C@@H](CO)O1`: the composite z-score is -0.0604 (inactive) in experiment [1] and 0.168 in the experiment on XIP peptide (Xip251-270). Also, the z-score in experiment [2] was 0.167; in experiment [3] it was -0.413 (inactive).

On to `C[C@@H](c1ccccc1)N1C(=O)[C@H]2[C@H]3[C@H](O)[C@H](O)CC(=NNC(=O)OCc4ccccc4)[C@H]3CC[C@H]2C1=O`, for which the values for the composite z-score (in experiment [1]; in the experiment on XIP peptide (Xip251-270)) were -0.724 (inactive) and -0.131, respectively. Moreover, the z-score in experiment [2] is -0.547; in experiment [3], -5.68 (inactive).

Turning to `CC(C)CON=C1C[C@@H](O)[C@@H](O)[C@@H]2[C@@H]3C(=O)N(C[C@@H]4CCCO4)C(=O)[C@@H]3CC[C@H]12`, the composite z-score in experiment [1] is -0.125 (inactive); in the experiment on XIP peptide (Xip251-270), 0.0241. The z-score is -0.421 in experiment [2] and -1.58 (inactive) in experiment [3].

Take `COC(=O)CC=C[C@@H](C)[C@H](OC)c1ccccc1Br`: the composite z-score in experiment [1] is -0.575 (inactive); in the experiment on XIP peptide (Xip251-270), -0.412. For the same molecule, the z-score was 0.805 in experiment [2] and -0.0487 (inactive) in experiment [3].

With `C=CC[C@@H]1C=C[C@H](ON=Cc2ccc(C(=O)N3[C@H](c4ccc(C)cc4)[C@@H](C)CC[C@H]3C(=O)OC)cc2)[C@@H](CO)O1`, the composite z-score is -0.27 (inactive) in experiment [1] and 0.379 in the experiment on XIP peptide (Xip251-270). Besides, the z-score in experiment [2] is 0.495; in experiment [3] it was -6.28 (inactive).

Regarding `C[C@H](c1ccccc1)N1C(=O)[C@H]2[C@@H]3C(=CC[C@H]2C1=O)C(=O)[C@H]1O[C@H]1[C@H]3O`, the composite z-score in experiment [1] was -0.584 (inactive); in the experiment on XIP peptide (Xip251-270), 0.008. The values for the z-score in experiment [2] and in experiment [3] were -1.23 and -6.83 (inactive), respectively.

Turning to `CO[C@H]1COC(=O)CC=C[C@H](C)[C@@H](NS(=O)(=O)c2ccc(C)cc2)COC(=O)CC=C[C@@H]1C`, the composite z-score in experiment [1] was -0.116 (inactive); with XIP peptide (Xip251-270), 0.0878. Further, the z-score was -0.648 in experiment [2] and 1.31 (inactive) in experiment [3].

As to `CCOC(=O)NN=C1C[C@@H](O)[C@@H](O)[C@@H]2[C@@H]3C(=O)N(C(C)(C)C)C(=O)[C@@H]3CC[C@@H]12`, the values for the composite z-score (in experiment [1]; with XIP peptide (Xip251-270)) were 0.63 (inactive) and -0.145, respectively. Besides, the z-score in experiment [2] was 0.439; in experiment [3], -1.69 (inactive).

In the case of `CCN1C(=O)[C@H]2[C@H]3[C@H](O)[C@H](O)CC(=NOC(C)CN4CCCCc5nc(C)c(C)cc54)[C@@H]3CC[C@H]2C1=O` (stereo not given in full), the composite z-score in experiment [1] is 0.746 (inactive); with XIP peptide (Xip251-270), 0.196. For the same molecule, the z-score in experiment [2] is 0.0706; in experiment [3], -1.48 (inactive).

Take `CO[C@H]1COC(=O)[C@@H]2CCCN2C(=O)CC=C[C@@H](C)[C@H](OC)COC(=O)CC=C[C@@H]1C`: the composite z-score is 0.371 (inactive) in experiment [1] and 0.298 in the experiment with XIP peptide (Xip251-270). For the same molecule, the z-score in experiment [2] is 0.372; in experiment [3] it was -0.346 (inactive).

In the case of `CC(CCN1CCc2nc(-c3ccccc3)c(-c3ccccc3)cc2C1)=NOC[C@@H](C)[C@H](OCc1ccccc1)C(C)C`, the values for the composite z-score (in experiment [1]; in the experiment with XIP peptide (Xip251-270)) were 2.56 (inactive) and -0.445, respectively. Also, the z-score was -0.784 in experiment [2] and -0.978 (inactive) in experiment [3].

As to `CCCNC(=O)OC[C@H]1O[C@H](CCON=CC[C@@H]2C=C[C@H](OC(C)=O)[C@@H](COC(C)=O)O2)C=C[C@@H]1Oc1ccc(OC)cc1`, the composite z-score in experiment [1] was 0.27 (inactive); in the experiment on XIP peptide (Xip251-270), 0.512. In addition, the z-score in experiment [2] is -0.133; in experiment [3] it was -6.56 (inactive).

In the case of `CC(=O)OC[C@H]1O[C@H](CCON=C(C)CCN2CCc3nc(-c4ccccc4)c(-c4ccccc4)cc3C2)C=C[C@@H]1OC(C)=O`, the composite z-score in experiment [1] is 0.583 (inactive); in the experiment on XIP peptide (Xip251-270), -0.0332. Also, the z-score in experiment [2] is -0.697; in experiment [3] it was -4.36 (inactive).

Turning to `CC[C@@H](c1ccccc1)n1c(=O)n2n(c1=O)[C@H]1[C@H](O)[C@@H]3O[C@@H]3C(=NOCC=C(C)CCC=C(C)C)[C@H]1CC2`, the composite z-score in experiment [1] was 0.17 (inactive); with XIP peptide (Xip251-270), 0.4. Also, the z-score in experiment [2] is -0.444; in experiment [3], -3.96 (inactive).

Turning to `CCOC(=O)CCN1C(=O)[C@H]2[C@H]3[C@H](O)[C@H](O)CC(=NNC(=O)OCc4ccc(OC)cc4)[C@@H]3CC[C@H]2C1=O`, the values for the composite z-score (in experiment [1]; in the experiment with XIP peptide (Xip251-270)) were 0.59 (inactive) and 0.05, respectively. Further, the results for the z-score in experiment [2] and in experiment [3] were -0.688 and 0.614 (inactive), respectively.
